Most compounds without a hit are left out; they make up all but 17% or so of the library.
HT1080-NT tox: qHTS for induction of synthetic lethality in tumor cells producing 2HG: qHTS for the HT-1080-NT fibrosarcoma cell line. HT-1080-NT fibrosarcoma viability, CellTiter-Glo ATP luminescence, 48 h. Potency, µM (highest dose often 46.1 µM), for inactives: at the top dose activity, negative = less viability, hits mostly cytotoxic. 1.6% of 360,000 active. AID 686970, 2013;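 further: NT is the 2HG producing partner of a matched IDH1 knockdown line; 0% = DMSO-treated cells and -100% = media-only wells without cells; nearly all actives have a fitted effect of over 55% in size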
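Read-out is CellTiter-Glo luminescence after 10 minutes at room temperature, following 48 hours' compound treatment of HT-1080-NT cells (750 cells/well, RPMI, 5% FBS, 37 degrees C).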
TDP1 cell CPT: qHTS for Inhibitors of human tyrosyl-DNA phosphodiesterase 1 (TDP1): qHTS in cells in presence of CPT. chicken DT40 Tdp1-/-;hTDP1 cells + 20 nM CPT, ATP luminescence, 48 h. Potency, µM (top dose mostly 46.2 µM), for the others: at the top dose activity change, negative = growth inhibition, hits mostly inhibitors. 12% of 420,000 active. AID 686979, 2013; further: on the % scale 0 is the no-effect control and ±100 the full control effect; nearly all actives have a fitted effect of over 55% in size
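Cell growth measured by CellTiter-Glo luminescence after a minimum 48 h, 37 C compound exposure with 20 nM CPT in Tdp1-knockout DT40 cells stably expressing hTDP1, seeded 400/well; qHTS titration format.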
HepG2 viability: qHTS for Inhibitors of TGF-b: Cytotox Counterscreen; HepG2 CAGA-GFP viability, ATP luminescence, 18 h; Potency, µM (series often up to 46.1 µM), for the others: at the highest dose activity change, negative = cytotoxicity, most hits filed as cytotoxic; 0.76% of 410,000 active; AID 588856, 2011
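CellTiter-Glo luminescence gave cytotoxicity after 18 hours at 37 degrees C. The cells were HepG2 CAGA-GFP in 1% FBS DMEM, stimulated with 500 pg/mL TGF-beta after compound addition. %Activity was normalised to no-cell wells (complete cell-killing) and DMSO (no toxicity), and curves were fitted and classified.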
TGFb SMAD3 inh: qHTS for Inhibitors of TGF-b. HepG2 CAGA-GFP TGF-b/SMAD3 reporter, GFP fluorescence, 18 h; TGF-beta stimulated, 500 pg/mL final. Potency, µM (series often up to 46.1 µM), inactives show at the top dose activity, negative = inhibition, hits mostly inhibitors. 1.2% of 410,000 active. AID 588855, 2011; further: on the % scale 0 is the no-effect control and ±100 the full control effect; nearly all actives have a fitted effect of over 65% in size
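Inhibition was scored as loss of TGF-beta-induced (500 pg/mL final, 18 hours, 37 degrees C) GFP in HEPG2 cells carrying a CAGA-GFP reporter, in DMEM with 1% FBS. Well GFP was summed per cell; Activity was normalised to unstimulated and stimulated DMSO wells, then concentration-response fitting.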
DT40 TDP1 no CPT: qHTS for Inhibitors of human tyrosyl-DNA phosphodiesterase 1 (TDP1): qHTS in cells in absence of CPT | 15% of 420,000 active | DT40 Tdp1-/- hTDP1 cells, no CPT, ATP luminescence, 48 h | Potency, µM (highest dose often 46.2 µM), for inactives: at the highest dose activity change, negative = growth inhibition, usual class: inhibitors; further: on the % scale 0 is the no-effect control and ±100 the full control effect; nearly all actives have a fitted effect of over 55% in size
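Compound effects on proliferation are scored in DT40 Tdp1-/-;hTDP1 cells in the absence of CPT. ATP levels (CellTiter-Glo luminescence) are recorded after a ≥48 hr, 37 °C incubation.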
HT1080 IDH1KD tx: qHTS for induction of synthetic lethality in tumor cells producing 2HG: qHTS for the HT-1080-IDH1KD cell line; HT-1080 IDH1 knockdown viability, ATP luminescence, 48 h; Potency, µM (titrated, usually from 46.1 µM), inactives show at the highest dose activity, negative = toxicity, actives largely listed as cytotoxic; 2% of 360,000 active;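 further: 0% = DMSO wells and -100% = cell-free medium wells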
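Luminescent ATP read-out (CellTiter-Glo, 10 min at room temperature) after 48 h compound exposure at 37 °C gave viability of IDH1-knockdown HT-1080 cells. Activity was normalised to DMSO and cell-free wells, then fitted as concentration-response curves.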
Starred values were filed as active, the others as inactive; ? = inconclusive; . = no result given; ! = not active in a repeat; [ ] = another dose, or the depositor's remark. The call rests on the fitted dose curve; in most records, active means well fitted curve in the direction sought with a large enough effect; inconclusive means small, poorly fitted or top-dose-only effect, or another doubt; inactive means no such curve, though single readings can be large; an effect the other way counts as inactive or inconclusive. Potency means the concentration at half of the fitted maximal effect.

SMILES	HT1080-NT tox	TDP1 cell CPT	HepG2 viability	TGFb SMAD3 inh	DT40 TDP1 no CPT	HT1080 IDH1KD tx
O=C(NCCc1ccccc1)C1CCCN(S(=O)(=O)c2cccc3nsnc23)C1 (configuration not stated)	3.0%	?	-18.9%	-11.5%	13µM*	0.6%
CCc1nc2cccnc2n1-c1ccc(CC(=O)NCCOC)cc1	5.6%	-2.6%	-2.6%	7.0%	-6.1%	3.9%
CS(=O)(=O)N(CC(=O)NCCSCc1ccccc1Cl)c1ccc(F)cc1	-3.5%	?	-5.5%	-2.8%	?	-2.2%
CC1=CCC2COC(c3ccc[n+](Cc4ccccc4)c3)C1C2 (configuration not stated)	-27.4%	3.66µM*	15.5%	4.2%	2.91µM*	-25.5%
O=C(NCCCn1cccn1)C1CCC(=O)N(CCc2ccccc2)C1 (configuration not stated)	9.5%	-1.8%	4.7%	-2.0%	22.0%	2.1%
CCn1c(COc2cccc(C)c2)nnc1SCC(=O)N1CCCC1	-3.6%	-19.1%	2.5%	-7.0%	-11.4%	-10.1%
COc1cccc(CCc2nc3ccccc3c(=O)n2N)c1	5.0%	?	-12.4%	-16.0%	20.6µM*	-2.6%
CN(C)c1ccc(-c2ccnc3c2CC(C)(C(=O)NCc2ccc(F)c(F)c2)O3)cc1 (configuration not stated)	?	9.2µM*	-24.0%	-15.1%	9.2µM*	?
CCc1cc(/C=C/c2ccnc3ccccc23)ccc1N(C)C	.	5.01µM*	-56.9%	-3.1%	2.82µM*	.
O=C(N/N=C/c1ccccc1Cl)c1n[nH]c2c1CCCC2	3.4%	-26.4%	-32.6%	4.5%	?	2.3%
CSc1ccccc1C(=O)NCc1nc(-c2cccc(NC(=O)c3ccoc3C)c2)oc1C	.	?	.	.	20.6µM*	.
O=S(=O)(NCC(c1ccco1)N1CCCCC1)c1ccccc1C(F)(F)F (configuration not stated)	-1.3%	?	-21.0%	-19.8%	?	-1.5%
Cc1ccc(-c2nc(C3CCN(S(=O)(=O)c4ccc(C(F)(F)F)cc4)CC3)no2)cc1	19.2%	3.7%	4.3%	-6.4%	-1.1%	10.4%
CC1CCCN(C(=O)c2ccc([N+](=O)[O-])o2)C1 (configuration not stated)	0.9%	?	-2.8%	-14.1%	-20.2%	-3.9%
CC(C)c1onc(C(=O)NC2CCCCC2)c1[N+](=O)[O-]	-4.0%	20.6µM*	2.1%	-1.1%	20.6µM*	?
CCCn1c(CCC(=O)Nc2cccc(CC)c2)nc2cccnc21	.	16.4µM*	-16.6%	6.5%	?	.
O=[N+]([O-])c1ccccc1/C=N/Nc1nc(N2CCCC2)nc(N2CCCC2)n1	-20.6%	?	-5.0%	20.2%	?	-23.4%
CCN1CCN(S(=O)(=O)c2ccc(-c3cc(C)no3)s2)CC1	4.5%	-23.0%	-6.8%	0.1%	14.0%	10.7%
COc1ccc(CCNC(=O)C2CCN(c3nc4ccccc4nc3C(F)(F)F)CC2)cc1OC	.	23.1µM*	-9.5%	-30.5%	18.4µM*	.
Cc1ccc(N(Cc2cccs2)C(=O)COc2cccc(C)c2)cc1	.	?	-44.4%	?	23.1µM*	.
CC(=O)c1ccc(-n2c(CCC(=O)O)ccc2-c2ccc(Br)cc2)cc1	3.1%	-6.9%	-11.3%	-5.0%	-14.4%	-0.7%
N#CC1=C(N)N2C(=C(C#N)C13CCN(Cc1ccccc1)CC3)Nc1ccccc12	-0.8%	-29.9%	-12.0%	7.7%	-27.8%	-18.8%
O=C(Nc1cccc(C(F)(F)F)c1)NC1CCCCC1	?	23.1µM*	-25.1%	-6.0%	?	?
O=C1[C@H]2[C@H](C=CC[C@H]2C(=O)N2CCN(c3ccccc3)CC2)CCN1Cc1ccccc1	-3.3%	?	-8.6%	-10.7%	14.1µM*	-0.1%
COCCCNc1nc(NCc2ccccc2OC)c2cnn(C)c2n1	.	?	-12.4%	2.8%	23.1µM*	.
SMILES	HT1080-NT tox	TDP1 cell CPT	HepG2 viability	TGFb SMAD3 inh	DT40 TDP1 no CPT	HT1080 IDH1KD tx
CCCN1CCN(CCNC(=O)Nc2cc(C)ccc2OC)CC1	.	6.0%	-0.4%	?	-5.6%	.
CCc1ccc(NC(=O)C(=O)NCC2CCCN2S(=O)(=O)c2cccs2)cc1 (configuration not stated)	-1.9%	18.4µM*	-25.8%	?	14.6µM*	-8.7%
CC1(c2nnc(-c3cccc(Cl)c3)o2)CC(c2ccc(C#N)cc2)=NO1 (configuration not stated)	17.6%	?	-15.6%	-15.5%	18.4µM*	12.9%
CC(C)CC(N)c1csc(Nc2ccccn2)n1 (configuration not stated)	?	14.6µM*	-12.0%	?	?	?
Cc1ccc(Cl)c(OCC(=O)Nc2cc(S(=O)(=O)N3CCOCC3)ccc2N2CCCC2)c1	1.4%	16.4µM*	0.1%	-0.8%	-60.7%	-0.4%
CCCCc1nc(SCC(=O)N2CCCCC2)c2c(=O)n(C)c(=O)n(C)c2n1	15.3%	?	-33.9%	?	?	-0.3%
CCC(=O)/C=C1/Sc2ccccc2N1CC	-2.1%	?	7.2%	-8.5%	?	-0.3%
COc1ccc(N(CC(=O)N2c3ccccc3CC2C)S(=O)(=O)c2c(C)nn(C)c2C)cc1 (configuration not stated)	-14.4%	?	-2.3%	6.1%	18.4µM*	-11.0%
Cc1cccc(N2CC(c3nc4ccccc4n3CCC3CCCCC3)CC2=O)c1 (configuration not stated)	.	?	-1.7%	?	18.4µM*	.
Cc1nc(-c2ccc(F)cc2)c(CC(=O)N(C)CC(=O)Nc2ccc(F)cc2)s1	-1.4%	-27.2%	-18.2%	?	-22.6%	-2.6%
COc1ccc(CC(=O)Nc2ccccc2N2CCCCC2)cc1OC	-2.4%	5.8%	7.8%	0.0%	?	-13.7%
Cc1ccc(S(=O)(=O)N2CCN(C(=O)Cn3cnc4c3c(=O)n(C)c(=O)n4C)CC2)cc1C	3.4%	-16.4%	0.6%	0.2%	1.7%	3.6%
